Hit rate of the full screen: of about 39,000 compounds, about 1,500 (3.8%) were called active. The list comes from a sample in which actives are over-represented; it also holds similar structures and randomly drawn compounds.
test system: HSkMC (human skeletal muscle cells); test: cytotoxicity call (relative viability < 0.9); settings: 10 µM

| SMILES | cytotoxicity call |
| --- | --- |
| O=C(O)CCCCN(CCc1ccccc1OCc1ccc(CCc2ccccc2)cc1)Cc1ccc(C(=O)O)cc1 | inactive |
| O=C(C[C@H]1CC[C@H]2[C@@H](COC[C@@H](O)CN2S(=O)(=O)c2ccc(Cl)cc2)O1)N[C@H]1CCN(Cc2ccccc2)C1 | inactive |
| C[C@@H]1CN([C@@H](C)CO)C(=O)c2cc(NC(=O)Nc3ccc4c(c3)OCO4)ccc2O[C@@H]1CN(C)Cc1ccc(C(F)(F)F)cc1 | inactive |
| COc1ccc(S(=O)(=O)Nc2ccc3c(c2)C(=O)N([C@@H](C)CO)C[C@H](C)[C@H](CN(C)Cc2ccc(Cl)c(Cl)c2)O3)cc1 | inactive |
| C[C@@H]1CN([C@H](C)CO)C(=O)Cc2cc(NS(=O)(=O)c3ccc(Cl)cc3)ccc2O[C@H]1CN(C)Cc1ccc(C(=O)Nc2ccccc2N)cc1 | inactive |
| COc1ccc2c3c([nH]c2c1)[C@H](CO)N(C[C@]13CCN(CC1)Cc1ccccc1OC)C(=O)Nc1ccc(cc1)F | inactive |
| C[C@@H]1CN([C@H](C)CO)C(=O)Cc2cc(NC(=O)CCC(F)(F)F)ccc2O[C@H]1CN(C)Cc1ccc(Cl)c(Cl)c1 | inactive |
| C[C@@H]1CN([C@H](C)CO)C(=O)c2cc(NS(=O)(=O)c3ccc(F)cc3)ccc2O[C@@H]1CN(C)Cc1ccc(-c2ccccc2)cc1 | active |
| COc1ccc([Si](C)(C)[C@H]2[C@H](CC(=O)N3Cc4ccccc4C[C@H]3CO)O[C@@]3(C(=O)N(C)c4c(Br)cc(C)cc43)[C@@H]2C)cc1 | active |
| CCOC(=O)c1ccc(NC(=S)N[C@@H](NC(=O)c2ccc(Br)cc2)C(Cl)(Cl)Cl)cc1 | active |
| C[C@H]1CN([C@@H](C)CO)C(=O)c2cccc(NC(=O)Nc3cccc4ccccc34)c2O[C@H]1CN(C)C(=O)NC1CCCCC1 | inactive |
| COc1ccc(NC(=O)Nc2ccc3c(c2)C(=O)N([C@H](C)CO)C[C@H](C)[C@@H](CN(C)Cc2ccc(Oc4ccccc4)cc2)O3)cc1 | inactive |
| C[C@@H]1CN([C@@H](C)CO)C(=O)c2cc(NC(=O)NC3CCCCC3)ccc2O[C@@H](C)CCCCO[C@H]1CN(C)Cc1ccc(C(F)(F)F)cc1 | inactive |
| O=C(O)c1ccnc2nc[nH]c12 | inactive |
| C[C@H]1CN([C@@H](C)CO)S(=O)(=O)c2ccc(Br)cc2O[C@@H]1CN(C)Cc1cccc(F)c1 | inactive |
| C[C@@H]1CN([C@H](C)CO)C(=O)Cc2cc(NS(=O)(=O)c3ccc(F)cc3)ccc2O[C@@H]1CN(C)Cc1ccncc1 | inactive |
| C[C@H](CO)N1C[C@H](C)[C@H](CN(C)Cc2cccc(C(F)(F)F)c2)OCc2ccccc2-c2c(n(C)c3ccccc23)C1=O | active |
| C[C@@H]1CN([C@H](C)CO)C(=O)c2cc(NC(=O)Cc3cn(C)c4ccccc34)ccc2O[C@H]1CN(C)Cc1ccc(C(F)(F)F)cc1 | inactive |
| C[C@H](CO)N1C[C@H](C)[C@H](CN(C)S(=O)(=O)c2cn(C)cn2)OCCCC[C@H](C)Oc2ccc(NC(=O)Nc3ccc(C(F)(F)F)cc3)cc2C1=O | inactive |
| C[C@@H]1CN([C@H](C)CO)S(=O)(=O)c2ccc(C#CC3CC3)cc2O[C@H]1CN(C)Cc1ccc(F)cc1 | active |
| COc1ccc(S(=O)(=O)Nc2ccc3c(c2)C(=O)N([C@@H](C)CO)C[C@@H](C)[C@@H](CN(C)C(=O)NC2CCCCC2)OCCCC[C@H](C)O3)cc1 | inactive |
| CC(C)NC(=O)N(C)C[C@@H]1Oc2ccc(NS(=O)(=O)c3cn(C)cn3)cc2C(=O)N([C@H](C)CO)C[C@@H]1C | inactive |
| CCCC#Cc1cnc2c(c1)C(=O)N([C@H](C)CO)C[C@@H](C)[C@@H](CN(C)S(=O)(=O)c1cn(C)cn1)O2 | inactive |
| C[C@H]1CN([C@@H](C)CO)S(=O)(=O)c2ccc(C#Cc3ccccc3F)cc2O[C@H]1CN(C)C(=O)c1ccc2c(c1)OCO2 | inactive |

| SMILES | cytotoxicity call |
| --- | --- |
| C[C@@H]1CN([C@@H](C)CO)C(=O)c2cc(NC(=O)Nc3ccc4c(c3)OCO4)ccc2O[C@H]1CN(C)Cc1ccc(Oc2ccccc2)cc1 | inactive |
| O=C(C[C@@H]1CC[C@H]2[C@@H](COC[C@@H](O)CN2C(=O)c2ccc3c(c2)OCO3)O1)NCCN1CCCCC1 | inactive |
| O=C(NO)c1cn(-c2cccc(C(=O)N3CCC4(CC3)C(=O)NCN4c3ccccc3)c2)nn1 | active |
| CC(C)NC(=O)N(C)C[C@H]1Oc2ccc(NS(=O)(=O)c3cn(C)cn3)cc2C(=O)N([C@H](C)CO)C[C@@H]1C | inactive |
| C[C@@H]1CN([C@H](C)CO)C(=O)c2c(c3ccccc3n2C)-c2ccccc2CO[C@@H]1CN(C)Cc1ccc(F)cc1 | inactive |
| C[C@@H]1CN([C@@H](C)CO)C(=O)c2cccc(NC(=O)Nc3ccccc3)c2O[C@H]1CN(C)Cc1ccc(C(=O)Nc2ccccc2N)cc1 | inactive |
| C=CC[C@@H](CC(=O)N[C@H](CO)Cc1ccccc1)C(=O)NC[C@@H](OC(=O)[C@@H](CC=C)Cc1ccc(F)cc1)c1ccccc1 | inactive |
| C/C=C/C(=O)N1CCC=CC1=O | inactive |
| O=C(C[C@@H]1CC[C@H]2[C@@H](COC[C@@H](O)CN2S(=O)(=O)c2ccc(Oc3ccccc3)cc2)O1)NCCN1CCCCC1 | inactive |
| Cc1ccc(S(=O)(=O)Nc2ccc3c(c2)C(=O)N([C@H](C)CO)C[C@@H](C)[C@H](CN(C)Cc2ccc(Cl)c(Cl)c2)OCCCC[C@H](C)O3)cc1 | inactive |
| C[C@H]1CN([C@@H](C)CO)C(=O)Cc2cc(NC(=O)Cc3cn(C)c4ccccc34)ccc2O[C@@H]1CN(C)Cc1ccc(C(=O)Nc2ccccc2N)cc1 | inactive |
| COc1ccc(C#Cc2cccc(-c3nc(C(=O)N4CCN(Cc5ccccc5)CC4)cc4c3[C@@H](CCO)N(S(=O)C(C)(C)C)C4)c2)cc1OC (stereo not given in full) | inactive |
| CC1=C(C)C(=O)C(C(CCCCCC(=O)O)c2ccccc2)=C(C)C1=O (stereo not given) | inactive |
| COCC(=O)N1C[C@@H](C)[C@H](OC)CN(C)C(=O)c2ccc(NC(=O)c3ccc(OC)cc3)cc2OC[C@H]1C | inactive |
| NCC[C@@H]1CC[C@@H](NC(=O)c2ccccc2F)[C@@H](CO)O1 | inactive |
| Cc1noc(C)c1NC(=O)N(C)C[C@H]1Oc2c(NC(=O)Nc3ccc(C(F)(F)F)cc3)cccc2C(=O)N([C@H](C)CO)C[C@H]1C | inactive |
| CC(C)(C)[S@](=O)N1Cc2cc(C(=O)NCC(F)(F)F)nc(-c3cccc(-c4cccc(F)c4)c3)c2[C@@H]1CCO | inactive |
| CCn1c(-c2nonc2N)nc2cncc(C(=O)N3CC[C@H](N)C3)c21 | active |
| C[C@@H]1CN([C@H](C)CO)C(=O)c2cc(NC(=O)Nc3ccc(C(F)(F)F)cc3)ccc2O[C@H]1CN(C)S(=O)(=O)c1ccc(F)cc1 | active |
| O=C(C[C@@H]1C[C@@H]2c3cc(NC(=O)Nc4ccc(C(F)(F)F)cc4)ccc3O[C@@H]2[C@H](CO)O1)NCc1cc(F)ccc1F | inactive |
| C[C@@H]1CN([C@H](C)CO)C(=O)Cc2cc(NC(=O)Nc3ccc(C(F)(F)F)cc3)ccc2O[C@@H]1CN(C)S(C)(=O)=O | inactive |
| COc1ccc(NC(=O)Nc2ccc3c(c2)C(=O)N([C@H](C)CO)C[C@@H](C)[C@@H](CN(C)Cc2ccc(Cl)c(Cl)c2)O3)cc1 | inactive |
| C[C@@H]1O[C@@H](O[C@H]2[C@H](Oc3cc(O)c4c(c3)O[C@H](c3ccc(O)cc3)CC4=O)O[C@H](CO)[C@@H](O)[C@@H]2O)[C@H](O)[C@H](O)[C@H]1O | inactive |
| COc1ccc2c3c([nH]c2c1)[C@@H](CO)N(Cc1ccc(cc1)Cl)C[C@]13CCN(CC1)Cc1nccs1 | inactive |

| SMILES | cytotoxicity call |
| --- | --- |
| C[C@H]1CN([C@@H](C)CO)C(=O)c2cc(NC(=O)C3CC3)ccc2O[C@H]1CN(C)S(=O)(=O)c1ccc(Cl)cc1 | inactive |
| C[C@H](CO)N1C[C@H](C)[C@@H](CN(C)Cc2ccc(Cl)c(Cl)c2)OCCCC[C@H](C)Oc2ccc(NS(=O)(=O)c3ccc(Cl)cc3)cc2C1=O | inactive |
| CS(=O)(=O)N1C[C@H]2COC[C@@]2(C(=O)NCc2ccccn2)C1 | inactive |
| Cc1c(-c2ccnn2C)cc(C(=O)NCc2ccc(S(C)(=O)=O)cn2)c(=O)n1-c1cccc(C(F)(F)F)c1 | inactive |
| COc1ccc(C(=O)C=Cc2ccccc2)cc1 | inactive |
| C[C@H]1CN([C@@H](C)CO)C(=O)c2cc(NC(=O)CCC(F)(F)F)ccc2O[C@@H]1CN(C)C(=O)Nc1ccc(C(F)(F)F)cc1 | inactive |
| C[C@H](CO)N1C[C@H](C)[C@H](CN(C)Cc2ccc(Oc3ccccc3)cc2)Oc2ccc(NS(=O)(=O)c3ccc(Cl)cc3)cc2CC1=O | active |
| O=C(NO)c1cccc(C(=O)N/N=C/[C@@H](O)[C@@H](O)[C@H](O)[C@H](O)CO)c1 | inactive |
| C[C@@H]1CCCCO[C@H](CN(C)C(=O)Nc2cccc3ccccc23)[C@H](C)CN([C@H](C)CO)C(=O)c2cc(NC(=O)C3CCCCC3)ccc2O1 | inactive |
| COC(=O)c1cccnc1 | inactive |
| C[C@H](CO)N1C[C@H](C)[C@H](CN(C)Cc2ccc(Cl)c(Cl)c2)Oc2ccc(NC(=O)Nc3ccc(F)cc3)cc2C1=O | active |
| C/C=C/c1ccc2c(c1)O[C@H](CN(C)Cc1ccc(C(=O)O)cc1)[C@H](C)CN([C@@H](C)CO)S2(=O)=O | inactive |
| CC[C@@H](C)NCCCCOc1ccc(Cl)cc1C(C)(C)C | active |
| C[C@H]1CCCCO[C@@H](CN(C)CC2CCCCC2)[C@@H](C)CN([C@@H](C)CO)C(=O)c2cc(NC(=O)Nc3ccc(C(F)(F)F)cc3)ccc2O1 | active |
| CNCC(=O)O | inactive |
| O=C(N[C@@H](c1ccc(-c2ccccc2)cc1)c1cnccn1)C1CCN(CCCOc2ccccc2)CC1 | inactive |
| O=C(O)C[C@@H](O)C(=O)O | inactive |
| C[C@@H]1CN([C@@H](C)CO)C(=O)c2cc(NC(=O)Nc3ccc(C(F)(F)F)cc3)ccc2O[C@@H](C)CCCCO[C@H]1CN(C)Cc1ccc(Cl)c(Cl)c1 | inactive |
| Cc1noc(C)c1S(=O)(=O)Nc1ccc2c(c1)C(=O)N([C@@H](C)CO)C[C@H](C)[C@H](CN(C)Cc1ccccc1)O2 | inactive |
| COc1oc(C(=O)NC2CCCCC2)c(-c2ccc(Cl)cc2)c1S(=O)(=O)c1ccccc1Cl | inactive |
| C[C@H]1CN([C@@H](C)CO)C(=O)Cc2cc(NS(=O)(=O)c3ccccc3)ccc2O[C@@H]1CN(C)Cc1ccc(Oc2ccccc2)cc1 | active |
| C[C@H](CO)N1C[C@H](C)[C@@H](CN(C)Cc2ccc(Oc3ccccc3)cc2)Oc2c(NC(=O)Nc3ccccc3)cccc2C1=O | active |

Source: the antibiotic and cytotoxicity screens of Wong et al. (2023)
